# Bioassay records from PubChem.
# Hits are enriched below; roughly 2.6% of the tested compounds scored in any of these assays.
# PABP FP inh: PABP-poly(A) binding inhibition; PABP-poly(A) RNA binding, fluorescence polarization; calls only at 35 µM; actives 1% (n = 290,000); AID 2014;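 also: calls also rest on retests at 20 µM and on dose response follow-up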
# PHOSPHO1 inh: inhibitors of human PHOSPHO1 phosphatase. Q8TCT1. recombinant PHOSPHO1, absorbance phosphatase assay. inhibition, % at 13.3 µM. actives 1.1% (n = 290,000). AID 1565; in the data active = inhibition above about 60%
# Target sequence (Q8TCT1 whole entry, looked up): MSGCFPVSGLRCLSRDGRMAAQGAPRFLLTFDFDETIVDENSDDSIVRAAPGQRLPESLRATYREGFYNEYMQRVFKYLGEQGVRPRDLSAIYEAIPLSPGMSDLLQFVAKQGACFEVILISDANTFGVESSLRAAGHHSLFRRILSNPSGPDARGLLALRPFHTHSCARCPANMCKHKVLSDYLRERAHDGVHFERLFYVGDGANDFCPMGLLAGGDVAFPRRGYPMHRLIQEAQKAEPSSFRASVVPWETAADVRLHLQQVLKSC
# AI-2 QS mod: Vibrio harveyi AI-2 quorum sensing modulation. activity change, % at 7.5 µM. Vibrio harveyi JMH597 AI-2 luminescence/OD600 ratio, 9 h; active compounds read low; strain lacks LuxN and CqsS sensors; 0 = neutral-control median. AID 2094. actives 0.4% (n = 300,000); in the data active = activity change below about -75%, passing the limit was not always enough;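 also: luminescence divided by OD600 gain over 9 h not by final OD600 alone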
# eIF4H FP inh: inhibitors of RNA binding by human eIF4H; Q15056; eIF4H fluorescence polarization binding assay; inhibition, % at 35 µM; actives 0.94% (n = 290,000);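 also: calls also rest on retests at 20 µM and on dose response follow-up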
# ABCB6 inh MLPCN: human ABCB6 transporter inhibition. actives 0.19% (n = 360,000). Q9NP58. fluorescence ratio to DMSO, % at 10 µM. AID 602162. K562-ABCB6 porphyrin accumulation, flow cytometry, 1 h; active compounds read low;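 active = fluorescence ratio to DMSO below 75%, the collection mean minus 3 SD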;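 also: signal is porphyrin accumulated inside mitochondria; 100% equals median channel fluorescence of DMSO control wells; lower ratio means ABCB6 inhibition with less porphyrin fluorescence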
# PABP1 MLLE inh: blocks PAM2 peptide binding to the PABP1 MLLE domain; P11940; GST-MLLE / FITC-PAM2 fluorescence polarization; inhibition, % at 20 µM; actives 0.36% (n = 360,000); AID 588489; in the data active = inhibition above about 35%, passing the limit was not always enough;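 also: plate controls were DMSO wells with GST-MLLE for no effect and wells lacking GST-MLLE protein for full effect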
# JMH597 growth rt: retest Vibrio harveyi JMH597 growth inhibition; shares compounds with AI-2 QS mod; OD600 absorbance, 9 h; lacks LuxN and CqsS sensors; growth inhibition, % at 7.5 µM; actives 1% (n = 750); AID 2726;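 active = every replicate shows growth inhibition above 50%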
# BB721 const-QS lum: retest counter-screen: lowers luminescence of constitutive-QS Vibrio harveyi BB721; shares compounds with AI-2 QS mod; 9 h; inhibition, % at 7.5 µM; actives 95% (n = 750);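 active = inhibition above about 80% in every replicate, not just on average, limit read from the data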
# BB721 growth rt: retest: inhibitors of Vibrio harveyi BB721 growth. shares compounds with AI-2 QS mod. OD600 absorbance, 9 h. growth inhibition, % at 7.5 µM. actives 3% (n = 750);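 active = every replicate shows growth inhibition above 50%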
# AI-2 QS JMH597: Vibrio harveyi AI-2 signaling luminescence modulation – JMH597 strain, confirmation; shares compounds with AI-2 QS mod; Vibrio harveyi JMH597 AI-2 quorum sensing luminescence, 9 h; luxN and CqsS knockout, AI-2 only; inhibition, % at 7.5 µM; actives 97% (n = 750); AID 2736;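 active = every replicate shows more than 75% inhibition of signal versus neutral control wells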
# ABCB6 inh CP1: inhibitors of human ABC transporter ABCB6; shares compounds with ABCB6 inh MLPCN; K562-ABCB6 porphyrin accumulation, flow cytometry, 1 h; active compounds read low; ratio response (% of DMSO), % at 10 µM; 700 tested, under 10 active;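 active = repeat-averaged ratio response below 75% of DMSO, the collection mean minus 3 SD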;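 also: median porphyrin fluorescence at 575 nm with 488 nm excitation from mitochondria; lower ratio means less porphyrin signal so ABCB6 inhibition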
# * hit, by the source's call; i = inactive; ? = inconclusive; / = no result shown. Unless noted, no rule for the calls is given here.
SMILES,PABP FP inh,PHOSPHO1 inh,AI-2 QS mod,eIF4H FP inh,ABCB6 inh MLPCN,PABP1 MLLE inh,ABCB6 inh CP1,others
COc1ccc(S(=O)(=O)N2CCC3CC2c2c(-c4ccc(C(F)(F)F)cc4)cccc23)cc1 (centres undefined),/,/,/,/,104.0,4.8,/,
Cc1cccc(NC(=O)c2cc(NC(=O)CCCC(=O)O)ccc2Cl)n1,i,13.9,18.0,-5.5,53.0*,-3.5,102.0,
CC1(c2nnnn2-c2ccc3c(c2)OCCO3)CCC(=O)N1Cc1ccc(F)cc1 (centres undefined),/,/,/,/,99.0,/,/,
CCn1c(=O)n(CC)c2cc(N3CCCC3)c(NC(=O)c3ccccc3C)cc21,i,29.0,24.0,-7.8,64.0*,8.7,98.0,
CC1(C(=O)NS(=O)(=O)c2ccc(F)cc2F)CCN1C(=O)CCc1ccc(Cl)cc1Cl (centres undefined),/,/,/,/,101.0,-3.5,100.0,
CC1(C)CC(=O)C=C(Nc2cc(-c3ccccc3)[nH]n2)C1,i,-8.5,-79.0*,-3.5,47.0*,-1.9,100.0,JMH597 growth rt=-0.4;BB721 const-QS lum=89.6*;BB721 growth rt=-11.8;AI-2 QS JMH597=94.1*
O=C(Nc1ccccc1Cl)c1cc(C2CCCCN2S(=O)(=O)c2ccc(F)cc2F)on1 (centres undefined),/,/,/,/,97.0,7.3,/,
COCCNc1nc(Oc2cccc3ccccc23)c2sccc2n1,/,/,/,/,94.0,0.4,/,
CCN(CC(=O)Nc1c(F)cccc1F)C(=O)c1ccc(C#N)cc1,i,15.9,-3.3,12.8,70.0*,-8.7,99.0,
CCc1ccccc1Oc1nc(NC(C)C)nc2ccsc12,/,/,/,/,93.0,21.9,/,
CCC(C)(C)n1nnnc1C(c1cc2cc3c(cc2[nH]c1=O)OCO3)N1CCCCC1 (centres undefined),i,42.0,/,-6.3,103.0,-7.2,/,
Cc1ccc2[nH]c3c(c2c1)CN(C(=O)CN1CC(C)OC(C)C1)CC3 (centres undefined),?,0.2,/,?,303.0,-5.8,/,
CCCc1c(C)nc2ccc(OC)cc2c1SCCC(=O)O,i,-4.0,-2.2,-7.7,101.0,0.9,/,
Cc1cc(Br)cn2c(Cc3cccc(F)c3)c(-c3ccc(Cl)cc3)nc12,/,/,/,/,100.0,-1.1,/,
CC(CC(=O)Nc1ccc2c(c1)c(=O)n(C)n2-c1ccc2ccccc2c1)C(F)(F)F (centres undefined),/,/,/,/,105.0,-20.3,/,
COC(=O)C1CCN(S(=O)(=O)c2c[nH]c(=O)[nH]c2=O)CC1,/,/,/,/,94.0,-5.2,99.0,
COc1ccc(NC(=O)C2Cc3c(-c4cccc(F)c4)ccnc3O2)cc1OC (centres undefined),/,/,/,/,69.0*,11.3,103.0,
CSCCC(C(=O)Nc1c(C)cccc1C)N(Cc1ccccc1)Cc1ccccc1 (centres undefined),/,/,/,/,98.0,4.5,/,
CC(C)C[C@@H]1COc2cc(N3CC[C@H](O)C3)ccc2S(=O)(=O)N1,/,/,/,/,91.0,/,/,
CC(=O)Nc1ccc(NC(=O)C2Cc3c(-c4cccc(C(C)=O)c4)ccnc3O2)cc1 (centres undefined),/,/,/,/,102.0,2.9,102.0,
CCCCOCCCNCc1cccn1CCN1CCOCC1,i,/,10.5,12.0,66.0*,1.8,100.0,
COc1cccc(C(C)(O)c2nc(-c3cc(F)cc(F)c3)cs2)c1 (centres undefined),/,/,/,/,95.0,-7.5,/,
O=Cc1ccc(O)cc1O,i,7.9,0.7,-4.3,99.0,-4.3,/,
CCC(=O)N1CCc2cc(S(=O)(=O)N(CC)c3cccc(C)c3)ccc21,i,8.3,-0.8,-6.2,92.0,-2.9,/,
Oc1ccc(Br)cc1CNc1cnc2ccccc2c1,i,34.0,-97.3*,-10.0,102.0,14.1,/,JMH597 growth rt=18.6;BB721 const-QS lum=99.4*;BB721 growth rt=5.7;AI-2 QS JMH597=99.7*
SMILES,PABP FP inh,PHOSPHO1 inh,AI-2 QS mod,eIF4H FP inh,ABCB6 inh MLPCN,PABP1 MLLE inh,ABCB6 inh CP1,others
Oc1cc(O)c2c(c1)O[C@H](c1ccc(O)c(O)c1)[C@H](O)C2,i,30.6,9.7,14.2,98.0,-5.5,/,
O=C1CCCCCC(=O)[C@H](O)C[C@H](c2ccccc2)O1,/,/,/,/,93.0,/,/,
Cc1ccccc1Nc1nc(N)nc(COc2ccc(C#N)cc2)n1,i,28.5,-83.4*,26.0,100.0,-18.7,/,JMH597 growth rt=9.6;BB721 const-QS lum=92.9*;BB721 growth rt=22.4;AI-2 QS JMH597=95.6*
CC(C)COC(=O)N1CCCCC1c1cc(C(=O)Nc2ccccc2)no1 (centres undefined),/,/,/,/,97.0,-6.8,/,
Cc1occc1C(=O)NCc1ccccc1,i,52.4,-5.8,2.4,146.0,17.0,/,
O=C1COc2ccc(S(=O)(=O)N3CCCC3)cc2N1,i,-14.1,29.8,-1.5,99.0,13.1,/,
CCN(CC)C(=O)[C@H]1CC(CC(=O)NCc2ccc(OC)c(OC)c2)C(=O)N2CCc3c([nH]c4ccc(OC)cc34)[C@]12C (some centres undefined),/,/,/,/,64.0*,-2.9,100.0,
Cc1ccc(O)c(CNc2cnc3ccccc3c2)c1,i,30.5,-97.3*,6.5,100.0,17.0,/,JMH597 growth rt=-25.2;BB721 const-QS lum=99.0*;BB721 growth rt=-21.7;AI-2 QS JMH597=99.2*
CCCCC(=O)N(C)c1c(CC)nc2c(OCC(=O)N3CCOCC3)cccn12,/,/,/,/,97.0,-53.7,/,
Cc1cccc(NC(=O)c2oc3ccc(S(=O)(=O)N4CCOCC4)cc3c2C)c1C,i,21.5,13.5,-15.2,68.0*,3.9,99.0,
O=C(NCc1cccs1)C(=O)c1c[nH]c2ccccc12,i,-3.9,-91.6*,6.3,103.0,-4.3,/,JMH597 growth rt=20.4;BB721 const-QS lum=97.4*;BB721 growth rt=-1.4;AI-2 QS JMH597=97.7*
CC(=O)Nc1ccc(-c2ccnc3c2CC(C(=O)Nc2ccccc2)O3)cc1 (centres undefined),/,/,/,/,101.0,2.5,95.0,
CCc1nc2ccc(C(=O)Nc3ccc(OC)c(OC)c3)cn2c1N(C)Cc1nccs1,/,/,/,/,98.0,5.7,/,
COC(=O)C1CCN(S(=O)(=O)c2ccc(Br)s2)CC1,/,/,/,/,90.0,-26.1,97.0,
